Sm TGR inh = S. mansoni TGR enzyme inhibition | Q962Y6 | Potency, µM (doses to about 114 µM), actives largely listed as inhibitors | actives 3% (n = 360,000) | purified TGR, DTNB reduction, TNB absorbance 405 nm; also: nearly all actives have a fitted effect of over 60% in size
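TGR 20 nM + NADPH 100 uM (dispensed conc.), cpd preinc 15 min RT; start with NADPH (500 uM addition) then DTNB (15 mM addition). Kinetic TNB absorbance, 405 nm filter. Four-parameter Hill fit across titration.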
AmpC no deterg = inhibitors of E. coli AmpC beta-lactamase without detergent; P00811; actives 0.52% (n = 330,000); AmpC nitrocefin hydrolysis, absorbance 480 nm, 0.0001% Triton; Potency, µM (highest dose often 57.1 µM), most hits filed as inhibitors; AID 485341; also: nearly all actives have a fitted effect of over 20% in size
Target sequence (P00811 whole entry, looked up): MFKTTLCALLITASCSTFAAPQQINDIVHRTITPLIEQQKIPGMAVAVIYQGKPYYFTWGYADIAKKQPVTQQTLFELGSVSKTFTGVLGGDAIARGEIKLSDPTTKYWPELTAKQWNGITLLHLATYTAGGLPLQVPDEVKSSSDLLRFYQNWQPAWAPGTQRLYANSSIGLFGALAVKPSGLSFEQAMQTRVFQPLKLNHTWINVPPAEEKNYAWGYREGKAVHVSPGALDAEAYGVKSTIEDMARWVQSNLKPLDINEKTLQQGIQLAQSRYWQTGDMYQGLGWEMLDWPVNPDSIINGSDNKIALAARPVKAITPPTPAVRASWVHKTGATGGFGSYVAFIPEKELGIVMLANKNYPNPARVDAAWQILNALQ
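AmpC (5.3 nM in the dispensed reagent) in 20 mM phosphate pH 7.0 with 0.01% (detergent screen) or 0.0001% Triton X-100 was preincubated with compounds for 15 min at room temperature. Nitrocefin was then added from an 800 uM solution, and hydrolysis was followed at 480 nm.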
AmpC detergent = blocks E. coli AmpC beta-lactamase in detergent assay. P00811. AmpC hydrolysis of nitrocefin, absorbance 480 nm, 0.01% Triton. Potency, µM (doses to about 114 µM), actives largely listed as inhibitors. actives 0.041% (n = 370,000). AID 485294; also: nearly all actives have a fitted effect of over 25% in size
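20 mM phosphate pH 7.0 + 0.01% (detergent screen) or 0.0001% Triton X-100; 5.3 nM AmpC reagent; cpd preinc 15 min RT; nitrocefin (800 uM stock) to start; A480 q20 s × 4 min; Activity was normalised to no-enzyme and no-compound control wells.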
Pf growth 96h = inhibits malaria parasite growth, 96 h; P. falciparum luciferase reporter growth, 96 h; Potency, µM (top dose mostly 28.7 µM), usual class: inhibitors; actives 6.9% (n = 320,000)
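96 h incubation, 37 C, 5% CO2, of luciferase-reporter P. falciparum-infected RBCs (2% hematocrit, 0.05% parasitemia final) with test compounds; endpoint luminescence.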
Pf growth 48h = P. falciparum growth inhibition at 48 hours (one generation); actives 5.9% (n = 310,000); P. falciparum luciferase growth in erythrocytes, 48 h; Potency, µM (titrated, usually from 28.7 µM), hits mostly inhibitors
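Here the parasites carry a stable luciferase gene and grow inside erythrocytes in Albumax-based RPMI medium with compound for one erythrocytic cycle. Activity is scored as loss of luminescent signal.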
SARS PLpro yeast = SARS-CoV PLP inhibition in yeast. actives 0.19% (n = 330,000). S. cerevisiae expressing SARS-CoV PLpro, growth rescue. AID 485353. Potency, µM (top dose mostly 32.9 µM), actives largely listed as activators; calls by dose curve; also: nearly all actives have a fitted effect of over 55% in size
Hits are given with their value; . = inactive; ? = inconclusive; / = not tested or not shown; [ ] = another dose, or the depositor's remark. Compounds with a hit are over-represented: about 12% of the library has one in this group of screens. Unless noted, calls follow the shape of the dose curve; as a rule, active = well fitted curve in the direction sought with a large enough effect; inconclusive = small, poorly fitted or top-dose-only effect, or another doubt; inactive = no such curve, though single readings can be large; an effect the other way counts as inactive or inconclusive.

SMILES	Sm TGR inh	AmpC no deterg	AmpC detergent	Pf growth 96h	Pf growth 48h	SARS PLpro yeast
CCc1cccc(CC)c1NC(=S)NCCc1c(C)[nH]c2ccccc12	.	.	.	13µM	13µM	.
COc1ccc(-c2cc(N)n(S(=O)(=O)c3c(F)c(F)c(F)c(F)c3F)n2)cc1OC	2.5µM	.	?	?	?	.
CCCN(CC(=O)Nc1ccccc1C)C(=O)c1oc2ccc(OCC)cc2c1C	.	.	.	7.4µM	2.9µM	/
COc1cc(CN2CCCC(C(=O)c3ccccc3SC)C2)cc(OC)c1 (configuration not stated)	.	.	.	12µM	.	.
COc1ccccc1-c1nc(S(=O)(=O)c2ccccc2)c(N2CCC(C)CC2)o1	.	/	.	/	/	/
CC1(C)CC(=O)C(Sc2nnc(-c3ccc(O)cc3)n2CC2CCCO2)C(=O)C1 (configuration not stated)	.	.	.	1µM	/	.
C[CH2][Hg][S]c1ccccc1C(=O)O	/	/	/	1.2µM	1.9µM	/
CC(C)(C)c1ccc(C(=O)Nc2ccc(C=C(C#N)C#N)cc2)cc1	3.16µM	.	.	.	.	.
CCN(CC)C(=O)CSc1nc2c(sc(=S)n2-c2ccccc2OC)c(=O)n1-c1ccccc1	.	.	.	?	12µM	.
Cc1ccc([C@@H]2[C@@H]3C(=O)N(C)C(=O)[C@@H]3[C@]3(C)C(=O)N(Cc4ccccc4)CC(=O)N23)o1	44.7µM	.	?	?	?	.
Cc1ccc2c(CN3CCOCC3)cc(=O)oc2c1	.	.	.	.	.	.
CCCCN(C)C(=O)CN1C(=O)c2cccnc2Oc2ccc(Cl)cc21	.	/	.	/	/	/
O=C(Nc1ccccc1Cl)N(Cc1nc2ccccc2c(=O)[nH]1)Cc1cccs1	.	.	.	?	?	?
COc1ccc(N=C2NC(=O)/C(=C\C=C\c3ccco3)S2)cc1	/	.	.	?	.	.
C/C(N)=C(/C#N)C(=O)CSc1nc2cc(Cl)ccc2s1	.	?	.	.	.	.
COc1ccc(OC)c(NC(=O)CSc2n[nH]c(-c3ccccc3Cl)n2)c1	.	/	.	/	/	/
Cc1c(NS(=O)(=O)c2ccc(C(C)(C)C)cc2)c(=O)n(-c2ccccc2)n1C	.	/	.	/	/	/
O=C(/C=C/Nc1ccccc1Oc1ccccc1)c1ccco1	.	.[2.29 µM]	.	?	10µM	.
Cc1cc(C)c(C)c(OCC(=O)N2CCOCC2)c1	.	.	.	13.1µM	/	.
COc1ccc(-n2c(Cc3cccn3C)nnc2SCC(=O)NCc2ccco2)cc1	56.2µM	.	?	.	?	.
O=C(Nc1ccc(CN2CCOCC2)cc1)c1ccc(-c2cccc(Cl)c2)o1	.	.	.	?	1.47µM	.
O=C(COC(=O)Cc1ccccc1)NCc1ccc2c(c1)OCO2	/	.	/	/	/	.
Cc1nc2ccccc2n1CC(O)Cn1c2ccccc2c2ccccc21 (configuration not stated)	.	.	.	/	12µM	.
Cc1ccc2c(c1)c1c3n2CC(=C2C(=O)OC(C)(C)OC2=O)NC3CCC1 (configuration not stated)	?	.	.	0.19µM	?	.
Nc1nc(SCC(=O)N2N=C3/C(=C/c4ccco4)CCCC3C2c2ccco2)n[nH]1 (configuration not stated)	?	.	.	/	?	.
SMILES	Sm TGR inh	AmpC no deterg	AmpC detergent	Pf growth 96h	Pf growth 48h	SARS PLpro yeast
CCOC(=O)c1c(C)c(-c2ccccc2)n(CC(=O)NC(CC)Cc2ccccc2)c1C (configuration not stated)	.	/	.	/	/	/
COc1ccc(C(Cl)=C(c2ccc(OC)cc2)c2ccc(OC)cc2)cc1	.	.	.	?	9.3µM	.
CC(C)[C@H](NS(=O)(=O)c1ccccc1)C(=O)OCn1nnc2ccccc2c1=O	.	.	.	.	/	.
Cc1nnc(N2CCC(C(=O)NCc3ccc(N(C)C)cc3)CC2)c2nn(-c3ccccc3)c(C)c12	.	/	.	/	/	/
Cc1ccc(-n2c([S-])c(C(=O)NC(C)c3ccccc3)[n+]3ccccc23)cc1 (configuration not stated)	.	.	.	?	?	.
S=C(c1cn(CCOc2ccccc2)c2ccccc12)N1CCCC1	.	.	.	?	12µM	.
Cc1noc(C)c1COC(=O)Cc1ccc(Cl)c(Cl)c1	.	.	.	?	.	.
COC(=O)c1ccc(NC(=O)c2cc(=O)c3ccc(C)cc3o2)cc1	.	/	.	/	/	/
Fc1ccc(Cn2cccc2C2=NC(c3ccccc3)CO2)cc1 (configuration not stated)	.	.	?	?	.	.
CCOc1ccc(S(=O)(=O)N(CC)CC(=O)NCc2ccncc2)cc1C	.	.	.	.	.	.
COc1cc(C2c3[nH]c4ccccc4c3C[C@H]3C(=O)N(C4CC4)CC(=O)N23)ccc1OC(C)C (some centres not stated)	.	.	.	9.3µM	9.3µM	.
COc1ccc2cc([C@H](C)C(=O)N(C)Cc3ccccc3N3CCCC3)ccc2c1	.	.	?	3.7µM	?	.
CCN(CCCNc1ncnc2nc[nH]c12)c1cccc(C)c1	.	?	?	.	.	.
CNC(=O)c1c(NC(=O)c2ccc(S(=O)(=O)N3CCCC3)cc2)sc2c1CCN(C(C)C)C2	.	.	.	?	2.6µM	.
CCCCCCCNC(=O)C1(CC2CC(c3ccccc3)=NO2)CCN(C(=O)c2ccccc2)CC1 (configuration not stated)	.	.	.	9.28µM	11.7µM	.
N#Cc1ccccc1NC(=O)CN1CCOCC1	.	.	.	11.7µM	.	.
COc1ccc(Cl)cc1NC(=O)c1cc2ccc3ccc(C)[nH]c3c2n1	.	/	.	/	/	/
CC1=CCC2C(=O)N(c3ccccc3OC(=O)c3ccccc3F)C(=O)C2C1 (configuration not stated)	.	10µM	.	.	.	.
O=C(Nc1ccccc1-c1ccccc1)c1ccc(=O)[nH]n1	.	.	.	14.7µM	.	.
Cc1ccc(S(=O)(=O)CC(=O)Nc2sc3c(c2C#N)CCCC3)cc1	.	/	.	/	/	/
Cc1ccccc1CS(=O)(=O)c1cnc2ccccc2n1	.	.	.	/	15µM	.
CCCCC(c1nnnn1CC1CCCO1)N1CCN(c2nc3ccccc3s2)CC1 (configuration not stated)	.	.	.	.	13.1µM	.
CC(C)c1nccn1CCC(=O)O	.	.	.	.	/	.
CC(Oc1cccc(Cl)c1)C(=O)Nc1cc(S(=O)(=O)N2CCOCC2)ccc1N1CCCCC1 (configuration not stated)	.	.	?	?	8.3µM	.
Cc1ccc(C)c(N2CCN(C(=O)c3ccc(NC4=NC5CS(=O)(=O)CC5S4)cc3)CC2)c1 (configuration not stated)	.	.	.	10.4µM	.	.
CN(Cc1ccccc1)C(=O)c1[nH]cnc1C(=O)NCC(=O)OCc1ccccc1	.	.	.	.	.	.
Oc1cc(Cc2ccccc2)cnc1CN1CCOCC1	?	.	.	?	2.9µM	.
O=C(c1cc(Cl)cc(Cl)c1)N1CCN(c2cc(C(F)(F)F)nc3ccccc23)CC1	.	.	.	1.3µM	3.7µM	.

Screening data as filed in PubChem.
